Screening data from PubChem BioAssay.
USP8 block: inhibitors of human USP8 deubiquitinase; inhibition, % at 20 µM; AID 1645853, 2021; Ubiquitin carboxyl-terminal hydrolase 8 (Homo sapiens), P40818; purified USP8, Ub-rhodamine cleavage fluorescence, 30 min; hit rate 4.2% among 47,000
USP28 inh: inhibitors of human USP28 deubiquitinase; Ubiquitin carboxyl-terminal hydrolase 28 (Homo sapiens), Q96RU2; purified USP28, Ub-rhodamine cleavage fluorescence, 30 min; inhibition, % at 25 µM; hit rate 3% among 47,000
USP17 block: inhibitors of human USP17 deubiquitinase | Ubiquitin carboxyl-terminal hydrolase 17-like protein 5 (Homo sapiens), A8MUK1 | inhibition, % at 50 µM | purified USP17, Ub-rhodamine cleavage fluorescence, 3 h | hit rate 6.5% among 47,000
Target sequence (A8MUK1 whole entry, looked up): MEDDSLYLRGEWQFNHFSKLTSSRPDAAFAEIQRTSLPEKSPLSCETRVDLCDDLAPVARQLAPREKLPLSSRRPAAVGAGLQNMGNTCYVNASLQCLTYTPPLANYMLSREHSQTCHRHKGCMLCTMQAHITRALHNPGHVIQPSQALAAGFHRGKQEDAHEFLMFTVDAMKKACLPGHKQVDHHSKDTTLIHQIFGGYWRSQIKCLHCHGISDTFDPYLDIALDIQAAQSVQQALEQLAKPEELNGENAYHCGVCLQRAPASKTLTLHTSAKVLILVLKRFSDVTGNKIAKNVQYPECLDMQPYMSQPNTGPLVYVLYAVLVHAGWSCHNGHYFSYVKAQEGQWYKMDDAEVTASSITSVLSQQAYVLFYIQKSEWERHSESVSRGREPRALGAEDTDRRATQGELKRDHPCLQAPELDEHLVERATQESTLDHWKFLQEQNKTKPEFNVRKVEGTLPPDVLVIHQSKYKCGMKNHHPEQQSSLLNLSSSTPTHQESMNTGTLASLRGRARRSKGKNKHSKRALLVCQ
USP30 inh: inhibitors of human USP30 deubiquitinase; Ubiquitin carboxyl-terminal hydrolase 30 (Homo sapiens), Q70CQ3; purified USP30, Ub-rhodamine cleavage fluorescence; inhibition, % at 25 µM; hit rate 5.3% among 47,000
* hit, by the source's call; i = inactive; . = not tested or not shown. Most compounds without a hit are left out; they make up all but 13% or so of the library. Cut-off read from the data, not from the text of the source: active = inhibition above about 30%; inactive = the rest.

SMILES	USP8 block	USP28 inh	USP17 block	USP30 inh
O=c1ccc(-c2noc(Cc3cccc(C(F)(F)F)c3)n2)c[nH]1	-161	48*	-28	-158
O=C(Cc1ccccc1)N1CCN(c2nc3c(F)cc(F)cc3s2)CC1	7	6	-12	8
CC1=C(c2ccc(F)cc2)S(=O)(=O)NC1=NCC(=O)Nc1cccc(F)c1	7	17	41*	58*
COc1ccccc1-c1cnc(C(O)c2ccc3c(c2)OCO3)[nH]1 (stereo unspecified)	11	0	-7	-17
COc1ccc(NC(=NS(C)(=O)=O)N2CCOCC2)cc1OC	-15	0	0	9
CC1Oc2ccccc2C(=O)N(Cc2ccc([N+](=O)[O-])cc2)C1=O (stereo unspecified)	-72	74*	3	28
Fc1ccccc1N1CCN(c2nc(-c3ccccc3)no2)CC1	22	7	15	17
CNC(=O)C1CN(C(=O)Nc2ccc(C)cc2C)CC12CCCC2 (stereo unspecified)	8	-6	2	7
CC1=C(C(=O)OC2CCCC2)C(c2ccc(Cl)c([N+](=O)[O-])c2)CC(=O)N1 (stereo unspecified)	0	6	13	15
COC(=O)CC1CC2=C(C(=O)c3c(O)cccc3C2=O)C(C)O1 (stereo unspecified)	-46	40*	42*	-99
Cc1cc(C)n2nc(C(=O)N3C[C@@H](O)[C@H](N4CCCC4)C3)cc2n1	8	-37	-9	-6
Cc1ccccc1OCc1nc2c3cnn(C)c3ncn2n1	-1	15	17	35*
Cc1ccc(C)c(NC(=O)CNc2cc(C(F)(F)F)ccc2N2CCOCC2)c1	-11	10	.	4
COc1ccccc1NC(=O)c1cc2c(C)nn(Cc3ccccc3)c2s1	-226	20	70*	0
Cc1cc(N2CCN(c3ncccn3)CC2)nc2ccc(NC(=O)C3CC3)cc12	-12	30	24	7
COc1ccc(NC(=O)[C@@H]2CCCN2C2=NS(=O)(=O)c3ccccc32)cn1	-140	-165	-126	i
CC(=O)N1CCN(C(=O)c2ccc3nc(-n4cccc4)sc3c2)CC1	-5	6	-12	6
NC(=O)CSc1nc2nccnc2c(=O)n1Cc1ccc(F)cc1	-54	-10	-21	-37
COc1ccc(Cn2c(SCc3ccc(C(=O)NCCc4ccccc4)cc3)nc3ccncc32)cc1	-4	30	32*	53*
O=C(O)C1C(C(=O)Nc2ccccc2)C2(c3ccccc3)C(=O)C1(c1ccccc1)C(c1ccccc1)=C2c1ccccc1 (stereo unspecified)	51*	86*	94*	82*
O=C(NCc1ccc(F)cc1)C1CCN(c2cnc(N3CCCCC3)nc2)CC1	15	69*	5	-10
CC(C)n1c(SCC(=O)N2CCCC2)nnc1-c1ccc2c(c1)OCCCO2	3	0	-2	3
CC(=O)Nc1c(-c2ccc3c(c2)OCO3)c(=O)c2ccccc2n1C	21	5	12	49*
CCCCOc1ccc(C(=O)Nc2ccccc2C(=O)N2CCCC2)cc1	0	5	0	4
Cc1cc(C)cc(-n2cnc3cc(C(=O)NCCC4=CCCCC4)ccc32)c1	-12	63*	0	15
SMILES	USP8 block	USP28 inh	USP17 block	USP30 inh
COc1cc(NS(=O)(=O)c2ccc(NC(=O)COc3ccc(C)cc3Br)cc2)nc(OC)n1	3	-5	26	45*
Cc1ccc(Nc2nc(O)c(CC(=O)Nc3cccc(Cl)c3C)s2)cc1C	63*	6	14	15
Cc1cc(Cl)c2c(c1)[C@]1(C(=O)N2)N2CCC[C@H]2[C@@H](C(=O)c2cc3ccccc3o2)[C@]12C(=O)Nc1ccccc12	41*	-19	63*	-48
Cc1nc2nc(C)c(CCC(=O)N3CCC(C)CC3)c(C)n2n1	-2	0	-1	0
CC(CNC(=O)c1ccccc1)NC(=O)c1ccccc1 (stereo unspecified)	8	2	6	-1
CCCCc1ccc(NC(=O)Nc2ccccc2C(=O)NCC2CC2)cc1	20	14	31*	27
Cc1nc(C2CCCN(C(=O)c3cscn3)C2)c2sccn12 (stereo unspecified)	-5	-62	-33	-64
Cc1ccc2c(c1)N(C)C(=O)c1cc(NC(=O)c3ccc(F)cc3)ccc1O2	77*	24	23	89*
CCc1nc2ccc(C(=O)Nc3nc(-c4ccc5c(c4)CCN5S(=O)(=O)c4ccccc4)c(C)s3)cc2nc1CC	23	15	32*	-4
Cc1cc(=O)n(CC(=O)Nc2ccccc2)c(Nc2ccc(F)cc2)n1	-3	43*	69*	63*
Cn1c(C2CCN(C(=O)Cc3cccc(F)c3)C2)nc2ccncc21 (stereo unspecified)	-7	1	-3	-5
CS(=O)(=O)Nc1cccc(CNC(=O)c2nc(-c3ccccc3)n(-c3ccccc3)n2)c1	38*	-2	13	10
COc1cc(OC)c2c(C)c(CC(=O)NCCc3c[nH]c4ccccc34)c(=O)oc2c1	6	-9	33*	-1
COc1ccc(C(=O)NCCc2c[nH]c3ccccc23)cc1[N+](=O)[O-]	-71	39*	-11	3
CC(C)(C)CC(=O)N1CCc2cc(-c3csc(NC(=O)Cn4nnc5ccccc54)n3)ccc21	-7	4	9	-62
COc1ccc(NC(=O)CCc2c(C)nc3c(c2C)c(=O)n(C)c(=O)n3C)cc1	5	-5	4	-2
c1nc(NCCN2CCOCC2)c2c3c(sc2n1)CCC3	13	1	4	0
COc1ccc(C)cc1C(=O)CCC(=O)N1CCCC(c2[nH]nc3nccnc23)C1 (stereo unspecified)	-104	-51	-40	-142
c1ccc2c(c1)N=C(c1ccc3c(c1)OCO3)CCN2	78*	13	41*	-60
Cc1nn(C)c(C)c1CNC(=O)c1[nH]c2ccccc2c1NC(=O)c1ccc(Cl)cc1	21	8	9	27
CCCCOC(=O)c1ccc(NC(=O)C(=O)CC(=O)c2ccc(OC)cc2)cc1	77*	-26	5	-75
CCOC(=O)c1c(C)nc2n(Cc3ccccc3)c3ccccc3n12	18	18	30	61*
CC1=C(c2ccc(Cl)cc2)S(=O)(=O)NC1=NCC(=O)Nc1ccc(F)cc1	23	7	64*	44*
Cc1cc(-c2cnc(N3CCCC3)nc2C2CCN(c3nccc(C)n3)CC2)on1	0	1	8	-2
Cc1ccc(Cl)cc1NC(=O)NCCCN1CCN(C)CC1	3	2	3	10
CC1CCN(S(=O)(=O)c2c[nH]c(-c3nnc(C(=O)N4CCCC4)o3)c2)CC1	30	19	28	47*
O=C(Cn1cc(-c2ccccc2)c2ncn(C3CC3)c(=O)c21)NCc1ccc2c(c1)OCO2	41*	-10	-8	-76
